From PubChem BioAssay AID1851 (National Center for Advancing Translational Sciences (NCATS), 2009)
The whole screen tested about 16,000 compounds, of which about 5,700 (36%) were called active. Not shown: some 24% with an inconclusive outcome. The list shows a part of the results. Unmarked numbers belong to inactive results. Calls come from the whole dose curve; as a rule, active = well fitted curve in the direction sought with a large enough effect; inconclusive = small, poorly fitted or top-dose-only effect, or effect the other way; inactive = no such curve, though single readings can be large or run the other way.

Target: Cytochrome P450 1A2 (Homo sapiens) (UniProt P05177)
Assay: Cytochrome panel assay with activity outcomes
Details: recombinant CYP, pro-luciferin dealkylation, luminescence, p450-cyp1a2; series mostly up to 57.1 µM; activity, negative = inhibition: at the top concentration
% is set by controls: 0 for no effect and ±100 for the full control effect.

Cytochrome P450 1A2 (Homo sapiens), sequence (P05177 whole entry, looked up): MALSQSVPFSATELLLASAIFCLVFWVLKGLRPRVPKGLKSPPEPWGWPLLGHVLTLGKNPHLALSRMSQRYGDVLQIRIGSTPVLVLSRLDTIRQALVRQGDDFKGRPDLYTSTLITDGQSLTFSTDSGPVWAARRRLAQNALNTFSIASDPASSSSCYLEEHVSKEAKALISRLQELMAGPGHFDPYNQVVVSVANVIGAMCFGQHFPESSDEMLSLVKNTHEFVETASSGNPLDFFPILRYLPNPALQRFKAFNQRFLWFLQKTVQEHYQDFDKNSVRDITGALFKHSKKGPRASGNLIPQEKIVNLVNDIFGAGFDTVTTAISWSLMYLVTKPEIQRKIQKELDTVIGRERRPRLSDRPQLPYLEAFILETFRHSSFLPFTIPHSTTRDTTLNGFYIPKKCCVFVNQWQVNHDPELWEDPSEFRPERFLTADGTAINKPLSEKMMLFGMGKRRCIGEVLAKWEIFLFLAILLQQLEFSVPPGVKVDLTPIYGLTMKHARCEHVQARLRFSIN

SMILES | activity, negative = inhibition | AC50
S=C(CSc1ccccc1)Nc1cccc2ccccc12 | – | 1.26 µM (active)
O=C(c1ccco1)N1CCC[C@@]2(CCN(Cc3nccs3)C2)C1 | -14.9% | –
COc1cccc(Nc2ncc3ncc(=O)n(C4CC4)c3n2)c1 | – | 0.631 µM (active)
COc1ccc(C(=O)Nc2ccc3c(c2)nc(CN2CCN(C(C)=O)CC2)n3C)cc1 | -4.28% | –
C[C@@H](c1ccccc1)N1C(=O)[C@H]2[C@H]3[C@H](O)[C@H](O)C/C(=N/OC[C@@H](O)COCc4ccco4)[C@@H]3CC[C@@H]2C1=O | -14.6% [at 11.4 µM] | –
O=C(O)C1C2C=CC(C2)C1C(=O)N1CCN(C/C=C/c2ccccc2)CC1 (centres undefined) | -25.9% | –
COc1ccc(-c2cc(-c3cc(F)ccc3O)[nH]n2)cc1OC | – | 6.31 µM (active)
Cn1c(=O)c2[nH]c(C3CCCC3)nc2n(C)c1=O | – | 12.6 µM (active)
c1ccc(-c2cccc(N3CCC4(CCNCC4)CC3)c2)cc1 | – | 15.8 µM (active)
N#Cc1c(N2CCN(C(=O)c3ccccc3Cl)CC2)nc(-c2ccccc2)c2c1CCCC2 | -15.6% | –
O=C(NCc1ccccc1)c1sc(=S)n2c1[nH]c(=O)c1ccccc12 | – | 8.91 µM (active)
Cc1ccc(NC(=O)/C(=C\c2cccnc2)NC(=O)c2ccco2)cc1 | -29.4% | –
Cc1ccc(S(=O)(=O)ON=C2CCN(S(=O)(=O)c3ccccc3)CC2)cc1 | 13.2% | –
CS(=O)(=O)c1nc2ccccc2n1Cc1ccccc1 | – | 11.2 µM (active)
Cc1noc(C)c1-c1cc(NC2CC2)ncn1 | – | 0.316 µM (active)
CNc1ncncc1-c1ccccc1C(F)(F)F | -17.8% | –
CN[C@]1(C)[C@@H]2CC[C@@H](C2)C1(C)C | -2.74% | –
CCS(=O)(=O)Nc1ccc(C2=NN(C(=O)c3ccco3)C(c3ccc(C)cc3)C2)cc1 (centres undefined) | -4.87% | –
C=CCN1CCc2cc(O)c(O)cc2[C@H](c2ccccc2)C1 | – | inactive
CC(C)=CCC/C(C)=C/CO/N=C1/C[C@@H](O)[C@@H](O)[C@@H]2[C@@H]3C(=O)N(C[C@@H]4CCCO4)C(=O)[C@H]3CC[C@@H]12 | -6.43% [at 11.4 µM] | –
COCCn1c(=O)c(-c2ccc(F)c(F)c2)nc2cncnc21 | – | 0.251 µM (active)
CCNc1ncc2nc(C)c(=O)n(C3CC3)c2n1 | – | 5.01 µM (active)

SMILES | activity, negative = inhibition | AC50
Cc1ccc(C2(C)NC(=O)N(CC(=O)Nc3cc(C)on3)C2=O)cc1 (centres undefined) | 1.55% | –
O=S(=O)(c1ccc(F)cc1)n1ccc(-c2cnc(-c3ccccc3)s2)n1 | – | 2.24 µM (active)
C[C@H]1CCCC2(CC[N+](C)(CCC[N+](C)(C)C)CC2)C1 (some centres undefined) | -9.21% [at 11.4 µM] | –
COc1ccc(/C=N\NC(=O)C2C(=O)NCC2c2ccccc2)cc1O (centres undefined) | -28.2% | –
CCOc1ccc(S(=O)(=O)NCc2ccc(F)cc2)c2cccnc12 | -23% | –
CC(=O)OC[C@@H]1O[C@@H](O/N=C2/C[C@@H](O)[C@@H](O)[C@@H]3[C@@H]4C(=O)N(C5CCCCC5)C(=O)[C@H]4CC[C@H]23)[C@H](OC(C)=O)[C@H](OC(C)=O)[C@@H]1OC(C)=O | -1.1% [at 11.4 µM] | –
COc1ccc(N2C(=O)NC3CC2(C)Oc2ccccc23)cc1OC (centres undefined) | -28.6% | –
C=C1CCO[C@@]2([C@H](O)[C@@](C)(O)CO)NC(=O)[C@]1(O)NC2=O | -3.99% [at 2.29 µM] | –
Cc1onc(-c2ccccc2)c1C(=O)NC(CC(=O)O)c1ccc(OC(C)C)cc1 (centres undefined) | -19.1% | –
CC(Sc1ccc2c(c1)OCCO2)C(=O)Nc1ncc(Cl)cc1Cl (centres undefined) | – | 6.31 µM (active)
COc1c(/C=N/Nc2ccc([N+](=O)[O-])cc2[N+](=O)[O-])c(C)nn1-c1ccccc1 | -16.9% | –
Cc1ccc(NCC(=O)N/N=C\c2ccc([N+](=O)[O-])o2)cc1 | – | 1.41 µM (active)
O=C(CN1C(=O)C2C3C=CC(C3)C2C1=O)Nc1ccc(C(=O)O)cc1 (centres undefined) | -3.43% | –
COc1ccc(O[C@H]2C=C[C@@H](c3ccccc3)O[C@H]2COC(=O)CC/C(C)=N\O[C@@H](C)c2cc(-c3c(C)cc(C)cc3C)no2)cc1 | -2.73% [at 11.4 µM] | –
CC1CN(C(=O)COc2ncnc3ccccc23)CC(C)O1 (centres undefined) | -4.54% | –
Cc1ccc(S(=O)(=O)n2ccc(-c3cccc(OCc4c(F)cccc4Cl)c3)n2)cc1 | -3.21% | –
CN(C)c1ccccc1CN1CCCN(Cc2ccccc2N(C)C)C1c1ccncc1 | 3.06% [at 11.4 µM] | –
Cc1ccc(C(=O)O/N=C\c2ccc(N3CCCCC3)c([N+](=O)[O-])c2)cc1 | – | 0.251 µM (active)
CCCCN1C(=O)C(NC(=O)C2CC2)(C(F)(F)F)C2=C1CC(C)(C)CC2=O (centres undefined) | 14.5% | –
Cc1ccc(/C=C/C2=Cc3c(sc(NC(=O)CSc4n[nH]c(N)n4)c3C#N)C(C)(C)C2)o1 | -29.2% | –
CCCCN=c1sc(C(=O)OC)cc(=O)n1CCCC | – | 0.251 µM (active)
CC(C)(C)N1C(=O)[C@H]2[C@H]3[C@H](O)[C@H](O)C/C(=N/OC[C@@H](O)COCc4ccco4)[C@@H]3CC[C@@H]2C1=O | 4.56% [at 11.4 µM] | –
